Measured values as given in PMC4336329 (PLoS ONE, 2015).
Out of some 310,000 compounds screened, about 14,000 (4.5%) showed an effect of 50% or more. The effect is printed as a negative number. The sample holds strong results, similar compounds and a random draw of the others, so the mix is not that of the screen.

target: human ether-à-go-go-related gene (hERG) potassium channel (human, UniProt Q12809); experiment: primary screen, population patch clamp on CHO cells stably expressing hERG; higher = less effect of the substance
Description: Briefly, Chinese hamster ovary (CHO) cells stably expressing the hERG channel were dislodged from tissue culture flasks and dispensed into PPC plates. […] During the recording, background leak currents were estimated by a 100 ms step to -80 mV from an initial holding potential of -70 mV and subtracted from the subsequent current measurement. The campaign was conducted in two phases using slight differences in recording protocol. In the first phase, the initial voltage pulse used a 100 ms step to -30 mV from a holding potential of -70 mV, a 2 s conditioning step to +25 mV, and a 2 s test step to -30 mV. During the second phase of the screen, the potential during the conditioning step was raised to +45 mV. In both phases of the campaign, a secondary voltage pulse was applied using the same parameters as the second phase initial pulse. The initial and secondary pulses were applied in the absence of compound, and upon application of 1 μM and 10 μM test concentrations. […]
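Also: peak tail current of the secondary pulse compared with the same well before compound.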

Chain of human ether-à-go-go-related gene (hERG) potassium channel (Q12809 whole entry, looked up): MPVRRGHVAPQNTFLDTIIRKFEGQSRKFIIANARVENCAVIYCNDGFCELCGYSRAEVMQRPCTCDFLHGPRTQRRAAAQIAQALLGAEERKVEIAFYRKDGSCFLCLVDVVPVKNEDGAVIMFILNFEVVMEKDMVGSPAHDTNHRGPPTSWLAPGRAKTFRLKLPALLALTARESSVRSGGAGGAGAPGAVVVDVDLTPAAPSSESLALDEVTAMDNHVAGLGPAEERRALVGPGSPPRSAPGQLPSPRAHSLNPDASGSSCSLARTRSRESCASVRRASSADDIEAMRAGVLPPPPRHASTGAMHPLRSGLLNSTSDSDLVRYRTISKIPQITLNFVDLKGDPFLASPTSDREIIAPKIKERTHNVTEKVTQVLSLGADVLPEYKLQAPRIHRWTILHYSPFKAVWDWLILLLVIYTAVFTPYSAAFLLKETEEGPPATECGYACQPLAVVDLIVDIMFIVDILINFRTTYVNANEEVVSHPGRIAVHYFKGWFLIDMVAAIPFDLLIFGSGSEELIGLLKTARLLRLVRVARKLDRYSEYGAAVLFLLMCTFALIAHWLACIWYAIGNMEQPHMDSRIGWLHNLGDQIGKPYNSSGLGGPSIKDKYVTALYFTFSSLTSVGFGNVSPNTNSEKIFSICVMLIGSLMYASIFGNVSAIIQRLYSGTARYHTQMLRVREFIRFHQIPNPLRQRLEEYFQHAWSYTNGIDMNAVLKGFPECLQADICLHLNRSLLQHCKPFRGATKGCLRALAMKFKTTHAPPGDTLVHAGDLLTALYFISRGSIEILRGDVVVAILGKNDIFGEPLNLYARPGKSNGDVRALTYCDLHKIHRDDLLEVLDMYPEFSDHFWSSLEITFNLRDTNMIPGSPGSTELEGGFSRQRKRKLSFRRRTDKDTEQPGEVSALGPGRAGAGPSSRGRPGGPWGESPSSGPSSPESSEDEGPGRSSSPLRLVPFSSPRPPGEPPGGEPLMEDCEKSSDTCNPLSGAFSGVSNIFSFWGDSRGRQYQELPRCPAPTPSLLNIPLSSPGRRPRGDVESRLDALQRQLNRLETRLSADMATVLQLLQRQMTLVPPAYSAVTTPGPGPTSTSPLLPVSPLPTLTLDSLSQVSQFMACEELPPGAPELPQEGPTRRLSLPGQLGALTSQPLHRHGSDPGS

Row | Compound | hERG current change (%, negative = inhibition) at 10uM [%]
1 | Cc1ccc2nc(N(CCCN(C)C)C(=O)c3ccc(S(=O)(=O)N4CCOCC4)cc3)sc2c1.Cl | -33.9
2 | Cc1ccc(NC(=O)CCN2CCN(C)CC2)cc1.Cl | 10.6
3 | COc1ccc(NC(=O)CN2CC(c3ccccc3)CC2=O)cc1OC (stereo not shown) | 8.33
4 | COc1ccc(S(=O)(=O)N2CCN(c3cc(-c4ccccc4)nc4ncnn34)CC2)cc1 | -53.3
5 | Cn1c(C(=O)NCc2cccnc2)cc2sc(Cl)cc21 | -43.9
6 | Nn1c(SCC(=O)Nc2ccccc2F)nnc1-c1cccs1 | -65.7
7 | COc1cc(NC(=S)NCc2cccnc2)c(OC)cc1Cl | -27.9
8 | Cc1noc2ncnc(N3CCN(c4cccc(Cl)c4)CC3)c12 | -52
9 | COCCCNC(=S)N1CCN(c2ccccc2)CC1 | 12.9
10 | O=C(c1ccco1)N1CCN(C(c2ccc(Cl)cc2)c2nnnn2Cc2ccccc2)CC1 (stereo not shown) | -68.2
11 | Cc1ccc(NC(=O)NCc2ccc3c(c2)OCO3)cc1 | 5.69
12 | CCOC(=O)C1(CCOC)CCN(CC(C)Cc2ccc3c(c2)OCO3)CC1 (stereo not shown) | -43.1
13 | CC1CCc2sc(C(=O)NCC(c3ccco3)N3CCCCC3)cc2C1 (stereo not shown) | -30.8
14 | COc1ccc(Nc2nc(N3CCCC3)nc3ccccc23)c(OC)c1 | -44.6
15 | Cc1ccc(OCCSc2nc3ccccc3n2CCC(=O)O)cc1 | 9.74
16 | CC(CC(=O)Nc1cccc(Cl)c1)c1ccccc1 (stereo not shown) | -6.32
17 | COc1ccc(CN2CCCC(C(=O)N3CCc4ccccc4C3)C2)cc1OC (stereo not shown) | -62
18 | CCNC(=O)C(=O)N/N=C/c1cc([N+](=O)[O-])ccc1O | 4.32
19 | COc1ccc(Cl)cc1N/C(N)=N/c1nc(C)cc(=O)[nH]1 | 20
20 | CCOC(=O)[C@H]1[C@H]2COc3cc(OC)ccc3[C@@H]2N2C(=O)CN(Cc3ccc(OC)cc3)C(=O)[C@@]12C | -1.96

Row | Compound | hERG current change (%, negative = inhibition) at 10uM [%]
21 | Cc1c(Br)c([N+](=O)[O-])nn1CCCC(=O)NC(C)c1ccccc1 (stereo not shown) | -16.2
22 | CCOCCCNC(=S)N1CCN(C(=O)C(=O)Nc2ccc(C(=O)OC)cc2)CC1 | -40.6
23 | COc1ccc(CNCc2cc(C)c(OC)cc2C)c(OC)c1.O=C(O)C(=O)O | -54.9
24 | CN(C)CCCNc1ncnc2oc(-c3ccccc3)c(-c3ccccc3)c12 | -69.5
25 | Cc1cc(F)ccc1S(=O)(=O)Nc1ccccc1C(=O)Nc1ccccc1-c1nc2ccccc2[nH]1 | 4.92
26 | CCCN(CCC)CC(O)CN(c1ccccc1)S(=O)(=O)c1ccc(C)cc1 (stereo not shown) | -80.3
27 | O=C(CN1CCN(c2ccccc2)CC1)N1CCc2[nH]c3ccccc3c2C1 | -26.9
28 | CC(=O)c1cccc(CN(C)CC2CCCN(CCc3ccccc3C)C2)c1 (stereo not shown) | -28.8
29 | O=C1OCCN1C(=O)[C@H]1[C@H](c2ccc([N+](=O)[O-])cc2)C(c2cccc(Cl)c2)=NN1c1ccccc1 | 5.99
30 | CC(C)CNS(=O)(=O)c1ccc(OCC(=O)NCC2CCCO2)c(Cl)c1 (stereo not shown) | -4.3
31 | Cc1cccc(C(=O)Nc2ccc(C(=O)/C=C/c3cccs3)cc2)c1 | 7.48
32 | O=C(CN(C(=O)c1csnn1)c1cccc2ccccc12)NC1CCCC1 | -2.34
33 | Cc1cc(Cl)ccc1OCC(O)CN1C(C)CCCC1C.Cl (stereo not shown) | -73.2
34 | CCOC(=O)c1c(CN(C)C)oc2cc(CN(C)C)c(O)c(CSc3ccccc3)c12.Cl | -19.3
35 | COc1ccc2nc(C)cc(Nc3ccc(N4CCN(C)CC4)cc3)c2c1 | -1.75
36 | O=C1N(c2ccc(Cl)c(Cl)c2)CN(Cc2ccccc2)CN1n1cnnc1 | -25.9
37 | CC(C)C[C@H](NC(=O)c1nc[nH]c1C(=O)NC1CCN(C(=O)OC(C)(C)C)CC1)C(=O)OC(C)(C)C | -10.8
38 | COc1ccccc1C(CC(=O)Nc1ccc(C)c(C)c1)c1ccc(OC(C)C)cc1 (stereo not shown) | 10.2
39 | CCN1C(=O)C(=O)N(CC(=O)N(C)CC(=O)Nc2ccccc2Cl)C1=O | 4.13
40 | CCOC(=O)N1CCC(N(CCN(C)C)C(=S)Nc2ccccc2OC)CC1 | -16.2
